This is an account of results in PubChem BioAssay (NCATS).

Calls of active or inactive are those of the source. The call rests on the fitted dose curve; in most records, active means well fitted curve in the direction sought with a large enough effect; inconclusive means small, poorly fitted or top-dose-only effect, or another doubt; inactive means no such curve, though single readings can be large or run the other way.

The target of the assay is Alpha-galactosidase (Coffea arabica) (UniProt Q42656). Nature of the assay: Counterscreen for Glucocerebrosidase Inhibitors: qHTS Assay for Coffee Bean alpha-Galactosidase at pH 4.5 (AID 957).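 Further: plate controls were enzyme alone for no effect and no enzyme for full effect.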 To be noted: purified coffee bean alpha-galactosidase, fluorogenic substrate; series mostly up to 76.9 µM; activity change, negative = inhibition: at the top concentration. The source says: NIH Chemical Genomics Center [NCGC]
Sequence of Alpha-galactosidase (Coffea arabica) (Q42656 whole entry, looked up): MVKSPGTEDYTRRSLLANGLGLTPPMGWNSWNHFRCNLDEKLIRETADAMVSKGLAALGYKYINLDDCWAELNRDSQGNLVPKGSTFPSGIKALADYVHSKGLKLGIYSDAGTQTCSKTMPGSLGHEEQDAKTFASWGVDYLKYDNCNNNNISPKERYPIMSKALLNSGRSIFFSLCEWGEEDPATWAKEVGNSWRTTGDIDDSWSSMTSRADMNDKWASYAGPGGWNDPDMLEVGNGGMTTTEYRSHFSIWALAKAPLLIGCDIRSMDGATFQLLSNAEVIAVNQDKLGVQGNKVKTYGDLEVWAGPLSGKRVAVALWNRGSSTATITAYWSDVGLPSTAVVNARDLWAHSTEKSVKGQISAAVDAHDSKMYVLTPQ
NIH Molecular Libraries Screening Centers Network [MLSCN]
PI Name: Zheng, Wei [NIH]
Alpha-galactosidase is a homodimeric glycoprotein that hydrolyzes the terminal alpha-galactosyl moieties from glycolipids and glycoproteins. Deficiency of this enzyme results in Fabry Disease with progressive accumulation of globotriaosylceramide and other glycosphingolipids in vascular endothelial cells that causes renal failure, myocardial infarction and stroke, and premature death in patients. It has reported that the improper folding and trafficking of alpha-galactosidase resulted from the genetic mutations may account for a significant numbers of Fabry patients. […] We optimized this coffee bean alpha-galactosidase assay in 1536-well plate format as a counter-screen assay for identifying the selective small molecule inhibitors of other lysosomal enzymes.
NCGC Assay Protocol Summary:
This is a fluorogenic enzyme assay with 4-Methylumbelliferyl alpha-D-galactopyranoside as the substrate and green coffee bean […] (from Sigma-Aldrich) as the enzyme preparation. Upon the hydrolysis of this fluorogenic substrate, the resulting product, […]. 4-Methyllumbelliferone, can be excited at 365 nm and emits at 440 nm which can be detected by a standard fluorescence plate reader. Data were normalized to the controls for basal activity (without enzyme) and 100% activity (with enzyme). In the AC50 values were determined from concentration-response data modeled with the standard Hill equation.
Assay buffer: 50 mM citric acid, 0.005% Tween-20, pH 4.5. (pH 5.9 is an optimal condition for this enzyme assay. This assay in pH 4.5 is used for comparison the inhibitor activities with the human alpha-galactosidase assay)
1536-well assay protocol for the coffee bean alpha-galactosidase:
(1) Add 2 ul/well of enzyme (2 nM final)
(2) Add 23 nL compounds in DMSO solution. The final titration was 0.7 nM to 77 uM.
(3) Add 1 ul of substrate (80 uM final)
(4) Incubate at room temperature for 20 min.
(5) Add 2 ul stop solution (1M NaOH and 1M Glycine mixture, pH 10)
(6) Detect the assay plate in a ViewLux plate reader (PerkinElmer) with Ex=365 nm and Em=440nm.
Keywords: Alpha-galactosidase, Fabry Disease, pharmacological chaperone, chaperone therapy, high throughput screening, alpha-galactosidase inhibitor, MLSMR, MLSCN, NIH Roadmap, qHTS and NCGC
On to `CCCCCCCCCCCCCCCCCC(=O)NC[C@@H](COP(=O)([O-])OCC[N+](C)(C)C)OCC`, for which the “activity change, negative = inhibition” value was -3.16% (inactive).
On the same count and under the same terms, next, `CCCN[C@@H](C)C(=O)Nc1ccccc1C`: -1.93% (inactive); `C#CCN1C(C)=C(C(=O)OC)[C@@H](c2cccc([N+](=O)[O-])c2)C(C(=O)OCC)=C1C`: -8.53% (inactive).
Same read-out and setting: next, `N#Cc1c(-c2ccccc2)no[n+]1[O-]`: 3.45% (inactive); `C[C@@H]1C(=O)N(C)C(=O)c2nc[nH]c21`: -1.88% (inactive).
Same read-out and setting: next, `CCCCCCCCCCCCCCCC(=O)NC[C@@H](COP(=O)([O-])OCC[N+](C)(C)C)OCC`: -2.53% (inactive); `CCCCCCCC/C=C\CCCCCCCC(=O)NCCc1ccc(O)c(O)c1`: -11.6% (inactive); `O[Si@](CCCN1CCCCC1)(c1ccc(F)cc1)C1CCCCC1`: -6.7% (inactive).
In the case of `CCn1c(=O)c2[nH]c(-c3ccccc3)nc2n(CC)c1=O`, the “activity change, negative = inhibition” value was -3.86% (inactive).
The same measure, in the same setting: under `C=CCN1CC[C@]23c4c5ccc(O)c4O[C@@H]2C(=O)CC[C@@]3(O)[C@H]1C5` stands -2.45% (inactive).
The same measure, in the same setting: next, `COc1cc([C@H](O)CO)ccc1O`: -1.11% (inactive); `CC(=O)N[C@@H](C(=O)O)C(C)(C)SN=O`: 2.73% (inactive); `O=C1OC(=O)[C@@H]2[C@@H]1[C@@H]1CC[C@H]2O1`: 4.14% (inactive).
In the case of `C#C[C@H](N)CCC(=O)O`, the “activity change, negative = inhibition” value is -0.475% (inactive).
For `COC(=O)[C@H]1[C@H]2C[C@H]3c4[nH]c5ccccc5c4CCN3C[C@@H]2CC[C@@H]1O`, the result was inactive.
As to `C=CCc1ccccc1OC[C@H](O)CNC(C)C`, the “activity change, negative = inhibition” value is 0.432% (inactive).
As for `O=[N+]([O-])c1ccc(O[C@H]2O[C@@H](CO)[C@@H](O)[C@@H](O)[C@@H]2F)c([N+](=O)[O-])c1`, the “activity change, negative = inhibition” value is -4.89% (inactive).
As for `C/C=C(\C)C(=O)O[C@@H]1C(C)=C2[C@H]([C@@H]1OC(=O)CCCCCCC)[C@@](C)(OC(C)=O)C[C@@H](OC(=O)CCC)[C@@]1(O)[C@H]2OC(=O)[C@]1(C)O`, the “activity change, negative = inhibition” value is -14.1% (inactive).
For `CN(C)CC[C@H](c1ccc(Br)cc1)c1ccccn1`, the compound was classed as inactive.
Regarding `CN1CC[C@@]2(CCN3CCc4c(oc5ccccc45)[C@@H]3C2)N(C)C1=O`, the “activity change, negative = inhibition” value was 2.97% (inactive).
On to `O=C1O/C(=C\Br)CC[C@@H]1c1cccc2ccccc12`, for which the “activity change, negative = inhibition” value was -0.716% (inactive).
Same read-out and setting: next, `N[C@H](C(=O)O)[C@@H]1C[C@@H]1C(=O)O`: -0.713% (inactive); `COc1cc2nc(N3CCN(C(=O)OCc4ccccc4)[C@H](C(=O)NC(C)(C)C)C3)nc(N)c2cc1OC`: 2.05% (inactive); `CCN(c1nc(N)c(C(=O)N=C(N)N)nc1Cl)C(C)C`: -3.48% (inactive).
Turning to `CCCCC/C=C\C[C@H](O)/C=C\c1cccc(C[C@H](O)CCCCO)n1`, the “activity change, negative = inhibition” value is 1.42% (inactive).
In the case of `O[C@H](CN1CCN(c2cccc(Cl)c2)CC1)C(c1ccccc1)c1ccccc1`, the “activity change, negative = inhibition” value was -6.68% (inactive).
On the same count and under the same terms, next, `CN1CCc2cc(O)c(O)cc2[C@H](c2ccccc2)C1`: 0.723% (inactive); `CC(=O)O[C@]1(C(C)=O)CC[C@@H]2[C@@H]3C=C(Cl)C4=CC(=O)[C@H]5C[C@@H]5[C@]4(C)[C@H]3CC[C@]21C`: -4.68% (inactive); `CNCC[C@H](Oc1ccccc1OC)c1ccccc1`: -2.84% (inactive).
Regarding `CC(=O)[C@@]1(O)Cc2c(O)c3c(c(O)c2[C@H](O[C@H]2C[C@H](N)[C@H](O)[C@H](C)O2)C1)C(=O)c1ccccc1C3=O`, the “activity change, negative = inhibition” value is 0.409% (inactive).
With `Oc1ccc([C@@H]2CNCc3sccc32)cc1O`, the “activity change, negative = inhibition” value was 0.184% (inactive).
Same read-out and setting: under `C[C@]1(C(=O)O)[C@@H]2CC[C@@H](O2)[C@@]1(C)C(=O)O` stands -2.5% (inactive); under `CC(C)COC[C@H](CN(Cc1ccccc1)c1ccccc1)N1CCCC1`, -10.6% (inactive); under `CCCCCCCCCCCCC/C=C\[C@@H](O)[C@@H](N)CO`, -3.15% (inactive).
Still for that read-out and setting: next, `C[C@@H](CN1CCC(Cc2ccccc2)CC1)[C@H](O)c1ccc(O)cc1`: -0.625% (inactive); `Cc1ccccc1[C@@H](OCCN(C)C)c1ccccc1`: -2.58% (inactive); `CCCCOC(=O)NS(=O)(=O)c1sc(CC(C)C)cc1-c1ccc(Cn2c(CC)nc3c(C)cc(C)nc32)cc1`: -2.49% (inactive).
Still for that read-out and setting: next, `Nc1nc2c(nc(Br)n2[C@@H]2O[C@H]3COP(=O)(O)O[C@@H]3[C@H]2O)c(=O)[nH]1`: -1.33% (inactive); `CN1CCN2c3ccccc3Cc3ccccc3[C@@H]2C1`: 1.61% (inactive); `COc1c2c(nc3ccccc13)O[C@@H]([C@@](C)(O)CO)C2`: -1.86% (inactive).
